# High-throughput results as filed in PubChem.
# Shiga inhibitor: A qHTS for Small Molecule Inhibitors of Shiga Toxin | Vero cells, Shiga toxin protein synthesis inhibition reporter | inhibition, % at 38.7 µM | 290,000 tested, 9.2% active | AID 2315, 2010; in the data active means inhibition mostly above about 28%, no sharp cut-off; inactive means mostly below about 43%; further: 0% is about no effect
# Pf growth 48h: Primary qHTS for delayed death inhibitors of the malarial parasite plastid, 48 hour incubation; Potency, µM (highest dose often 28.7 µM), inactives show at the top dose activity change, negative = inhibition, most hits filed as inhibitors; 310,000 tested, 5.9% active; AID 504832, 2011; P. falciparum luciferase growth in erythrocytes, 48 h; further: potency means the concentration at half of the fitted maximal effect; on the % scale 0 is the no-effect control and ±100 the full control effect
#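 Luciferase-expressing parasites in RBCs, 2% Hct / 0.1% parasitemia final; RPMI 1640 + 0.5% Albumax; 37 C, 5% CO2, one generation; luminescence read-out, lower signal = inhibition.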
# Pf growth 96h: Primary qHTS for delayed death inhibitors of the malarial parasite plastid, 96 hour incubation; P. falciparum luciferase reporter growth, 96 h; Potency, µM (doses to about 28.7 µM), for inactives: top-dose activity change, negative = inhibition, most hits filed as inhibitors; 320,000 tested, 6.9% active; further: potency means the concentration at half of the fitted maximal effect; on the % scale 0 is the no-effect control and ±100 the full control effect
#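 Delayed-death screen, second-generation endpoint: infected erythrocytes, 2% hematocrit, 0.05% parasitemia final; 96 hours at 37 C, 5% CO2; luciferase detection reagent; luminescence decrease equals reduced growth.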
# Cycloheximide cs: Cycloheximide Counterscreen for Small Molecule Inhibitors of Shiga Toxin; cell reporter, cycloheximide protein synthesis inhibition counterscreen; 300,000 tested, 12% active; max response, %; AID 2314, 2010; in the data active means max response mostly above about 13%, no sharp cut-off; inactive means mostly below about 14%; further: read at 38.3 µM for the half of the compounds with a filed dose; 0% is about no effect
# HCMV antiviral: qHTS Assay for inhibitors of the human cytomegalovirus (HCMV). HFF cells, HCMV-luciferase reporter, 72 h; hits give low values. activity change, negative = inhibition, % at 57.5 µM. 410,000 tested, 4.5% active. AID 1259415, 2018; in the data active means activity change below about -60%; inconclusive means no clear call, values can overlap the other calls; inactive means above about -39%; further: on the % scale 0 is the no-effect control and ±100 the full control effect
#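 Steps: HFFs plated, 16 h 37C; compounds added; HCMV-luciferase added to MOI 1 PFU/cell; 72 h 37C; OneGlo reagent, 5 min room temperature; luminescence read, normalized to controls.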
# * hit, by the source's call; ? = inconclusive; · = no result given; + = active, no number; [ ] = another dose, or the depositor's remark. In the library only some 20% were active in any assay of this set; here they are far more common. Unless noted, the call rests on the fitted dose curve; in most records, active means well fitted inhibition curve with a large enough effect; inconclusive means small, poorly fitted or top-dose-only effect, or another doubt; inactive means no such curve, though single readings can be large or run the other way.
SMILES,Shiga inhibitor,Pf growth 48h,Pf growth 96h,Cycloheximide cs,HCMV antiviral
Cn1/c(=N/N=C/c2ccc(Cl)c([N+](=O)[O-])c2)sc2ccccc21,-5,81%,37%,9,229
Nc1cnn(-c2ccccc2)c(=O)c1Cl,·,?,-14%,-1,27
CCOc1ccc(S(=O)(=O)N2CCCC(C(=O)NC3CC3)C2)cc1Cl (configuration not stated),·,?,0%,·,-18
COC(=O)c1cc(CSC(=N)N)ccc1OCCC(C)C,-7,4.7µM*,6.6µM*,-1,-37
Cc1cccc(-n2c3nc(=O)n(C)c(=O)c-3cc3ccc(Cl)cc32)c1C,·,·,·,·,5
CCc1ccc(NC(=O)C(Cc2ccccc2)NS(=O)(=O)c2ccc3c(c2)c(=O)n(C)c(=O)n3C)cc1 (configuration not stated),·,·,·,·,22
COc1ccc(-c2[nH]c(-c3ccc(O)cc3)nc2-c2ccccc2)cc1,·,·,·,·,-24
COc1cc(-c2nc(-c3ccc4c(c3)-c3ccccc3S4(=O)=O)c(-c3ccccc3)[nH]2)cc(OC)c1OC,33,1.9µM*,2%,6,-20
COc1ccc(C(C)=O)cc1CN1C(=O)NC2(CCCCCC2)C1=O,-12,6%,·,-9,11
CCN1C(=O)C(=O)N(CC(=O)N(C)CC(=O)Nc2ccccc2C(F)(F)F)C1=O,·,·,·,·,-22
COc1cccc(-c2nnn(CC(=O)NC3CCCC3)n2)c1OC,-10,-4%,9.3µM*,-4,-28
Fc1cccc(CN2CCN(Cc3nc(CCc4ccccc4)no3)CC2)c1,-5,35%,10µM*,-2,0
COc1ccccc1NC(=O)Nc1ccc(N2CCOCC2)cc1,84*,50%,183%,51*,-3
Cc1c(C(=O)NCCN2CCCC(O)C2)oc2c(F)cccc12 (configuration not stated),10,36%,-20%,-4,15
CCCOc1ccc(/C=C/C(=O)NC2CCCCC2)cc1OC,-3,-10%,?,-3,-8
COc1ccc(-c2nc3ccc(C)cn3c2NCc2ccc3c(c2)OCO3)cc1,125*,46%,5%,55*,?
Cc1[nH]nc(N)c1N=Nc1ccc(Br)cc1,41*,27%,21%,29*,-20
OC(CNCc1ccccc1)Cn1ccc2ccccc21 (configuration not stated),-17,9.3µM*,?,-6,-6
CCC(C)NC(=O)C1CN(S(=O)(=O)c2ccccc2)CCN1S(=O)(=O)c1ccccc1 (configuration not stated),28,-19%,·,25*,47
COc1ccc2cc(CN(CC3CCCO3)C(=S)NCc3ccco3)c(=O)[nH]c2c1 (configuration not stated),-8,9.3µM*,26%,-1,-13
O=C(O)CN1C(=O)COc2ccc(S(=O)(=O)N3CCCCCC3)cc21,-8,26%,?,-3,-61*
CC(C)c1ccc(C2Sc3ccccc3NC3=C2C(=O)c2ccccc23)cc1 (configuration not stated),·,·,·,·,-100*
CCCCNC(=O)CSc1nc2ccsc2c(=O)n1CCCC(=O)NCCc1ccc(S(N)(=O)=O)cc1,-25,-21%,23%,-6,38
COc1ccc(C(=O)NCC2OCCc3ccccc32)c(O)c1 (configuration not stated),47*,?,·,23*,-5
Cc1cc2c(cc1S(=O)(=O)N(C)CC(=O)Nc1ccc(C#N)cc1)OCC(=O)N2,·,·,·,·,-17
SMILES,Shiga inhibitor,Pf growth 48h,Pf growth 96h,Cycloheximide cs,HCMV antiviral
CN1CCc2c(sc3c2C(=O)NC(c2ccccc2)N3)C1 (configuration not stated),+,50%,32%,20*,-17
CCN(CC)CCCNc1nc2cc(OC)c(OC)cc2c2nc(-c3cccnc3)nn12,-7,4.1µM*,·,-7,-28
OCC1(Cc2ccccc2)CCN(Cc2cnc(-c3cccc4ccccc34)nc2)CC1,20,?,32%,9,13
COCCn1c(=O)[nH]c(=O)c2cc(C(=O)c3cc(Cl)ccc3O)cnc21,32,9.3µM*,?,8,·
COc1cc(C)c(NC(=O)c2cc(C3CC3)nc3c2cnn3C(C)C)cc1OC,·,?,?,·,8
COc1ccccc1NC(=S)NNC(=O)c1cc(C)nn1C,-12,·,?,-3,-103*
CCOC(=O)C1(CCOC)CCN(C(=O)Cc2ccsc2)CC1,-2,10%,?,2,63
